In the library only some 4.6% were active in any assay of this set; here they are far more common.
HSF1 inh: HSF1 inhibition. NIH3T3-HGL HSE-luciferase, MG132-induced, luminescence 8 h; active compounds read low. activity change, negative = inhibition, % at 7.5 µM (by protocol). 300,000 compounds, 0.77% hits. AID 2098;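 active = more than half of replicate wells show activity change below -50%, luminescence cut by over half; inconclusive = some wells, but at most half, below -50%; inactive = no replicate well below -50%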;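 also: luciferase reports HSF-1 transcriptional activity via heat shock element; 0% = median of DMSO wells and -100% = zero luminescence signal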
AHR activator: activates the human aryl hydrocarbon receptor; P35869; AHR-responsive luciferase reporter cells, luminescence; activation, % at 5 µM; 320,000 compounds, 2.5% hits; in the data active = activation above about 47%;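 also: 0% = vehicle wells and 100% = reference agonist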
Target sequence (P35869 whole entry, looked up): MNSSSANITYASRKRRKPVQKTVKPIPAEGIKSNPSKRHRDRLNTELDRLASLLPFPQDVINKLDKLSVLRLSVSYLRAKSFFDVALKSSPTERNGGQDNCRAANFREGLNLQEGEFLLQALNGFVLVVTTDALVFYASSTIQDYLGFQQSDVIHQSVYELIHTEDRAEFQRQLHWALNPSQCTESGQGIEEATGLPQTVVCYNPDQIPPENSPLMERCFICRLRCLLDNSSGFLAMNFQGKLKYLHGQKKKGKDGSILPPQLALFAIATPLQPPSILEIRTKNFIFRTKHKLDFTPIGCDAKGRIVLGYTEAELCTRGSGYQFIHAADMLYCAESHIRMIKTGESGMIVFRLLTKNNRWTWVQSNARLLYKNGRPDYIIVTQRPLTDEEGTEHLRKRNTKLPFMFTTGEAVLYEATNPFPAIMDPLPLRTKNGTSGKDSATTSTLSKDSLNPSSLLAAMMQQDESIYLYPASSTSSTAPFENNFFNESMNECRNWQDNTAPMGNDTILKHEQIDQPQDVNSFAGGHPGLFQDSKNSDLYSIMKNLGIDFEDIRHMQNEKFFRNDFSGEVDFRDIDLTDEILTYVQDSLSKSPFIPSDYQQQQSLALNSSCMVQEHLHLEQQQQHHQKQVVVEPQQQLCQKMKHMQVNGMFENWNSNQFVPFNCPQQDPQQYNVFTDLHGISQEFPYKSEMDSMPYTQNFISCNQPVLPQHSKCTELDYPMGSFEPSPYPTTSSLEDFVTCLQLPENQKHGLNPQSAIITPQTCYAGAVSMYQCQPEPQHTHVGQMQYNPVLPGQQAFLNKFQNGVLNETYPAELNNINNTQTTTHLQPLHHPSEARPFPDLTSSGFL
HSF1 activator: increases HSF-1 driven luciferase reporter signal | NIH3T3-HGL HSF-1 luciferase reporter, MG132, 8 h; 100% = twice DMSO control signal | activation, % at 9 µM | 300,000 compounds, 1.7% hits | AID 504408;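 active = mean replicate activation of at least 50% with a set share of replicates each reaching 50%; inconclusive = only one of those two conditions met; inactive = mean below 50% and too few replicates reaching it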;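 also: 0% = median of the neutral control wells and 100% = twice that signal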
FXN GAA850 act: activators of GAA850 frataxin (FXN) promoter; AID 540364; HEK293 lucGAA850 FXN promoter luciferase reporter, 24 h; percent of 10 µM SAHA response; 360,000 compounds, 0.56% hits; activation, % at 6 µM;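 active = activation above the average of all compounds screened plus 3 SD, cutoff fixed separately per campaign, cut at about 7.5% in these data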;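 also: 0% = DMSO wells and 100% = 10 µM SAHA wells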
* marks the source's active call; other numbers are inactive results; ? = inconclusive; . = no result shown.

SMILES	HSF1 inh	AHR activator	HSF1 activator	FXN GAA850 act
O=C1CC(NCc2cccs2)C(=O)N1c1ccc(Cl)cc1 (centres undefined)	-10	72*	3	-1
Cc1ccc(-c2cc(-c3ccccc3Cl)[nH]n2)c(O)c1	47	86*	38	4
CCOC(=O)c1c(CSc2ccccc2)n(C)c2ccc(O)c(CN3CCOCC3)c12	70	12	70*	-1
CCOc1ccc(NC(=O)COC(=O)Cn2cnc3ccccc32)cc1	.	1	.	1
COc1ccc(-c2nnc(-c3cc4ccccc4oc3=O)o2)cc1	-1	0	-1	2
COc1ccc(Cn2c(-c3ccc(Br)cc3)c[n+]3ccccc23)cc1	34	14	62*	2
Cc1cccc(-c2ocnc2C(=O)Nc2ccccc2NC(=O)c2ccccn2)c1	6	56*	3	1
COc1cccc(-c2cc3nc(-c4ccccc4)cc(=O)n3[nH]2)c1	5	36	7	-2
COc1ccc(CC(=O)Nc2cccc(-c3nnc(-c4cccc(C)c4)o3)c2)cc1OC	-12	-5	-5	-5
CCc1nc2c(OCc3ccccc3C(=O)OC)cccn2c1N(C)C(=O)c1ccncc1	.	.	.	0
CCOc1ccc(C(c2nnnn2Cc2ccccc2)N2CCN(C(=O)c3ccco3)CC2)cc1 (centres undefined)	-1	5	7	-2
COC(=O)C(NNc1ccccc1C)(NC(=O)c1ccc(F)cc1)C(F)(F)F (centres undefined)	36	45	80*	6
Cc1cccc(C(=O)Nc2cccc(NC(=O)c3ccccc3)c2)c1	2	20	4	2
COc1cccc2sc(NC(=O)c3ccc(Br)s3)nc12	21	71*	33	0
Cn1nnnc1SCCNCc1cccc2ccccc12	3	0	35	1
COc1ccc(OC)c(-c2cc(C(=O)Nc3cc(C)on3)no2)c1	-64*	0	-73	2
CCOC(=O)c1c(C)[nH]c(C)c1S(=O)(=O)N(C)Cc1ccco1	1	2	-2	1
CCOC(=O)/C(C#N)=C/c1cc2cc(C)c(C)cc2nc1Cl	21	2	7	5
COc1ccc(C(=O)Nc2cc(C(F)(F)F)ccc2-n2cnc3ccccc32)cc1	28	6	65*	-5
CCN1C(=O)[C@H]2[C@@H](c3ccc(C)cc3)N3C(=O)N(c4cccc(F)c4)C(=O)[C@@]3(Cc3ccc(Cl)cc3)[C@H]2C1=O	1	4	0	1
Cc1ccccc1-n1c(SCC(=O)Nc2ccccc2Cl)nc2n[nH]c(C)c2c1=N	16	62*	45	2
Cc1ccsc1/C=N/NC(=O)Nc1ccccc1	25	11	58*	3
C=CCn1c(SCc2ccccc2Cl)nnc1-c1sc2nc(C)cc(C)c2c1N	-9	79*	-13	1
Cn1nc(C(C)(C)C)cc1NC(=O)Nc1ccc(Cl)cc1	-12	8	1	1
CCCS(=O)(=O)n1nc(-c2ccc(OC)cc2OC)cc1N	7	62*	8	1
SMILES	HSF1 inh	AHR activator	HSF1 activator	FXN GAA850 act
Cc1cccc(NC(=O)c2cc(-c3ccc(C)s3)nc3ccccc23)n1	-44	56*	-50	-5
Cc1nn(S(=O)(=O)c2ccc(Br)cc2)c(C)c1S(=O)(=O)N1CCOCC1	-4	0	-2	-2
Cn1c(CSc2nc3ccccc3n2C)nc2ccccc21	31	0	70*	2
CC(C)(C)c1ccc(C(=O)OCCN2CCCCC2)cc1	10	2	13	0
CCc1nnc(N/N=C/c2ccc(-c3ccc([N+](=O)[O-])cc3)o2)n1N	36	24	49	0
COc1ccccc1NC(=O)c1c(C)oc2c1CCCC2	5	60*	28	1
COc1ccc(-c2cn3cc(Cl)ccc3n2)cc1OC	37	56*	64*	5
COc1cccc(-c2nnn(CCC(=O)O)n2)c1	-7	0	-10	-2
CC(=O)Nc1ccc(NC2=Nc3ccccc3N3C2=Nc2c(c(C)nn2-c2ccccc2)C3c2ccccc2)cc1 (centres undefined)	-7	-2	2	0
Cc1sc2nc(SCC(=O)N3CCOCC3)[nH]c(=O)c2c1-c1ccccc1	-4	49*	-4	0
CCC1(C(=O)OC)CCc2c(cc(OC)c3ccccc23)C1=O (centres undefined)	-7	54*	12	1
Cc1c(Cc2ccccc2)sc(/N=C/c2c(O)ccc3ccccc23)c1C(N)=O	-58*	20	-55	2
Cc1c(OCC(=O)NCCCn2ccnc2)ccc2c3c(c(=O)oc12)CCCC3	30	-6	57*	-1
C=C(C)CSc1nnc(-c2ccc(OC)c(OC)c2)n1N	0	8	-4	1
O=C(Nc1ccc(F)cc1)c1cc2ccccc2o1	35	72*	?	5

Source: PubChem BioAssay
